Results reported in the supplement of paper PMC11732987, “Enantioselective OTUD7B fragment discovery through chemoproteomics screening and high-throughput optimisation” (Communications Chemistry, 2025).

How the values were obtained:
Test in all cases: log2 ratio of Biotin-Ahx-Ub-VS probe labelling (fragment/DMSO); higher = less target engagement (more negative = stronger competition), active = hit call of the paper (q ≤ 0.05, log2 ratio ≤ -1)
Conditions in all cases: compound concentration: 200 uM; treatment time: 3 h
USP34 = USP34 (UniProt Q70CQ2)
Summary of the method: (§1)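 Global-median-normalised Spectronaut label-free quantities were compared by unpaired t-test, and values are average log2 ratios of fragment over vehicle. Only proteins with ≥2 unique peptides were used. HEK293T lysate (495 µg per sample) was treated in triplicate with fragment at 200 µM or vehicle for 3 h and then with Biotin-Ahx-Ub-VS at 0.5 µM final for 1 h. Labelled DUBs were then NeutrAvidin-enriched, digested with LysC and trypsin, and run by diaPASEF LC-MS/MS.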

USP36 = target: T1, USP36 (UniProt Q9P275)
T1 sequence (whole entry): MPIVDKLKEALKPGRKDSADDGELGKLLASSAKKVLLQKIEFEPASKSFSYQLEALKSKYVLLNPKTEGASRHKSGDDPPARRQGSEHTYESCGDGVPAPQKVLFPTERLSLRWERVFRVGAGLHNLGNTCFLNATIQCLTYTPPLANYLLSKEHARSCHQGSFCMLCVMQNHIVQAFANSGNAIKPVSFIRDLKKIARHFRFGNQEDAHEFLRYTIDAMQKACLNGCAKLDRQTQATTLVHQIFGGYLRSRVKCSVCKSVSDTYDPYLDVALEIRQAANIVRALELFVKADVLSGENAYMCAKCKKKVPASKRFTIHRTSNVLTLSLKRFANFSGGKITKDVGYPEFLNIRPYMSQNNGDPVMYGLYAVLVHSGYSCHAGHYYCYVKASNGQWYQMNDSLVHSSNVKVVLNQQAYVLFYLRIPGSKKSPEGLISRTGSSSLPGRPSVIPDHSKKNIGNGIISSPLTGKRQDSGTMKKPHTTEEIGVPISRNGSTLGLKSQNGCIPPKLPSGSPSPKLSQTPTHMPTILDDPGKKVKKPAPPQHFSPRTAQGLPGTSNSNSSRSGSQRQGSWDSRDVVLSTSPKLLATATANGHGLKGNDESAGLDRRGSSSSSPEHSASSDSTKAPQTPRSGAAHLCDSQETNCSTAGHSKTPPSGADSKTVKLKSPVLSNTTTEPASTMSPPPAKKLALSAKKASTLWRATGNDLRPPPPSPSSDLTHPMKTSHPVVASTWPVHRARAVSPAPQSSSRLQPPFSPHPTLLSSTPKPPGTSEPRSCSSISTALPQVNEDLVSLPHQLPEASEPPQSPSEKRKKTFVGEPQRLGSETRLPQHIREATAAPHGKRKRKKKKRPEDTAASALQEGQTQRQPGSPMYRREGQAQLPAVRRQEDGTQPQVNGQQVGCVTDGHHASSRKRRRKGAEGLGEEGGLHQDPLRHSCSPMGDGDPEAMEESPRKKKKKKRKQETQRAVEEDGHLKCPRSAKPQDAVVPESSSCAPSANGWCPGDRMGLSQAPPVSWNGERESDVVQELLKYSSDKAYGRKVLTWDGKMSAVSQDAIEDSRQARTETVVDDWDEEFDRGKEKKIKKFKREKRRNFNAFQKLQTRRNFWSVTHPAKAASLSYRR
Summary of the method: as §1

USP38 = target: T2, USP38 (UniProt Q8NB14)
T2 sequence (whole entry): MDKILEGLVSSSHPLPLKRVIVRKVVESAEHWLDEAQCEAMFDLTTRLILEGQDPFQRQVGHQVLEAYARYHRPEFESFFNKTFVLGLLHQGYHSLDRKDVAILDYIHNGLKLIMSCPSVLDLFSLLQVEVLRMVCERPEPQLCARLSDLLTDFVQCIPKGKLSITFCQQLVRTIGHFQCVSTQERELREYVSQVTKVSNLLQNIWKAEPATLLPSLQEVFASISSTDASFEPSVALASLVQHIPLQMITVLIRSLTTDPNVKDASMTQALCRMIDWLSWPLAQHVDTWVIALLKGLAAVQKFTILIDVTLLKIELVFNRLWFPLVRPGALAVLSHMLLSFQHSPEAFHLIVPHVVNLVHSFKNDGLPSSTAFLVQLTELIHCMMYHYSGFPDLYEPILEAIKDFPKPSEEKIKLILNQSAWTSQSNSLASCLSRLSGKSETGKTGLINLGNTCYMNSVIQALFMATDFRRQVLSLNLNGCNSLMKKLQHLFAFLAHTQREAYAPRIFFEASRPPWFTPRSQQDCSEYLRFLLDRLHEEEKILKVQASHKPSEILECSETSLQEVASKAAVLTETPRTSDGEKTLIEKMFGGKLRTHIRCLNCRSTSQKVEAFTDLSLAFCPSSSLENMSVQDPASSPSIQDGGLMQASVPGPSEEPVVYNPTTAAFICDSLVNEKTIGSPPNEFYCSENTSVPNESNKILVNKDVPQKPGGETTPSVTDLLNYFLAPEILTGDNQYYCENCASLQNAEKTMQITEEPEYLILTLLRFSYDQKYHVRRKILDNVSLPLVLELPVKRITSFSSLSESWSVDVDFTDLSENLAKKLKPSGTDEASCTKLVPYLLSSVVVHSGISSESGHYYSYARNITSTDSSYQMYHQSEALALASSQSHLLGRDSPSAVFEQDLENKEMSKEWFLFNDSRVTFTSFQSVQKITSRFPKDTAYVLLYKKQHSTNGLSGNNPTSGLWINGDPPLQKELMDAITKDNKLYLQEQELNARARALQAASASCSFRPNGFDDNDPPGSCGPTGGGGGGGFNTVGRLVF
Summary of the method: as §1

USP39 = target: T3, USP39 (UniProt Q53GS9)
T3 sequence (whole entry): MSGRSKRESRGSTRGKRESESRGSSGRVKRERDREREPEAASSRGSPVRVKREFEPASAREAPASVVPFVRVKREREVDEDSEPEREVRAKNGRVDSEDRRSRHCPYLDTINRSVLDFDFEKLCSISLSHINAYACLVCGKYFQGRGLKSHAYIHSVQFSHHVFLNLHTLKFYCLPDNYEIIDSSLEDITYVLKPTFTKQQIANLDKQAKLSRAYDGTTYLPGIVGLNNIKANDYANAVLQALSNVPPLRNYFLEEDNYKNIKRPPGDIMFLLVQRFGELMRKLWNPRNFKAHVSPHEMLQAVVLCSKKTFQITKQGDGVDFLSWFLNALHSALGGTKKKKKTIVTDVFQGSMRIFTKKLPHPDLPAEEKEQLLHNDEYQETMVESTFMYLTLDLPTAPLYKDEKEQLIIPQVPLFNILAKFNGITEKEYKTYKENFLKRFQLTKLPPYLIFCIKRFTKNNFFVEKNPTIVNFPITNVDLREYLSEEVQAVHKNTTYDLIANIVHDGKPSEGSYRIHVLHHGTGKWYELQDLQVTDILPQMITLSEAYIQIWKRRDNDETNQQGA
Summary of the method: as §1

USP4 = target: T4, USP4 (UniProt Q13107)
T4 sequence (whole entry): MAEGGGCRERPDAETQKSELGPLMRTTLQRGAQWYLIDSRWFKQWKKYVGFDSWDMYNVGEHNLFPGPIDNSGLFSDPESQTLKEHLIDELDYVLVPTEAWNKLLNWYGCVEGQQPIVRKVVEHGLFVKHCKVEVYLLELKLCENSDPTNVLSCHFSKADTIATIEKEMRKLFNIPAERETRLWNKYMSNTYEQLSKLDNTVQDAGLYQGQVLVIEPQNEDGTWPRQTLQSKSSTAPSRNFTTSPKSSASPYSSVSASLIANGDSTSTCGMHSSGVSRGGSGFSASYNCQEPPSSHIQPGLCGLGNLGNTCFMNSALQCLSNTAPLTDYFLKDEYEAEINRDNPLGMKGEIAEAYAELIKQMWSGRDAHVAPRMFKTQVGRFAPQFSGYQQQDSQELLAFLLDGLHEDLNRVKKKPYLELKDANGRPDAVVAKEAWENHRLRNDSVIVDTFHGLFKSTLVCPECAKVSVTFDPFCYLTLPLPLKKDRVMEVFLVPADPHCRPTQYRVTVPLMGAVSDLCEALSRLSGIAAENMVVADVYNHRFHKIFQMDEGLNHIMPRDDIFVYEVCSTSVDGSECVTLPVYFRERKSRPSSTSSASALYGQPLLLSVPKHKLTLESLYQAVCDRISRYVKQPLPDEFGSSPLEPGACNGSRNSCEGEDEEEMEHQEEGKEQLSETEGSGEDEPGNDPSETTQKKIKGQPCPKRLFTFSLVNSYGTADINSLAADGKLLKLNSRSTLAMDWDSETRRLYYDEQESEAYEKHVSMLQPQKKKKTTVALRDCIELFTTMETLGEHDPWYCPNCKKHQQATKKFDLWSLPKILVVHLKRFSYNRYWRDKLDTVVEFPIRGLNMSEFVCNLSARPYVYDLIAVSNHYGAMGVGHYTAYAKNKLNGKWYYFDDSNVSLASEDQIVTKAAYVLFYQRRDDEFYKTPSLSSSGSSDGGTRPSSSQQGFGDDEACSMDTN
Summary of the method: as §1

Measured: log2 ratio of Biotin-Ahx-Ub-VS probe labelling

Chain of USP34 (Q70CQ2 whole entry, the tested form may be a part): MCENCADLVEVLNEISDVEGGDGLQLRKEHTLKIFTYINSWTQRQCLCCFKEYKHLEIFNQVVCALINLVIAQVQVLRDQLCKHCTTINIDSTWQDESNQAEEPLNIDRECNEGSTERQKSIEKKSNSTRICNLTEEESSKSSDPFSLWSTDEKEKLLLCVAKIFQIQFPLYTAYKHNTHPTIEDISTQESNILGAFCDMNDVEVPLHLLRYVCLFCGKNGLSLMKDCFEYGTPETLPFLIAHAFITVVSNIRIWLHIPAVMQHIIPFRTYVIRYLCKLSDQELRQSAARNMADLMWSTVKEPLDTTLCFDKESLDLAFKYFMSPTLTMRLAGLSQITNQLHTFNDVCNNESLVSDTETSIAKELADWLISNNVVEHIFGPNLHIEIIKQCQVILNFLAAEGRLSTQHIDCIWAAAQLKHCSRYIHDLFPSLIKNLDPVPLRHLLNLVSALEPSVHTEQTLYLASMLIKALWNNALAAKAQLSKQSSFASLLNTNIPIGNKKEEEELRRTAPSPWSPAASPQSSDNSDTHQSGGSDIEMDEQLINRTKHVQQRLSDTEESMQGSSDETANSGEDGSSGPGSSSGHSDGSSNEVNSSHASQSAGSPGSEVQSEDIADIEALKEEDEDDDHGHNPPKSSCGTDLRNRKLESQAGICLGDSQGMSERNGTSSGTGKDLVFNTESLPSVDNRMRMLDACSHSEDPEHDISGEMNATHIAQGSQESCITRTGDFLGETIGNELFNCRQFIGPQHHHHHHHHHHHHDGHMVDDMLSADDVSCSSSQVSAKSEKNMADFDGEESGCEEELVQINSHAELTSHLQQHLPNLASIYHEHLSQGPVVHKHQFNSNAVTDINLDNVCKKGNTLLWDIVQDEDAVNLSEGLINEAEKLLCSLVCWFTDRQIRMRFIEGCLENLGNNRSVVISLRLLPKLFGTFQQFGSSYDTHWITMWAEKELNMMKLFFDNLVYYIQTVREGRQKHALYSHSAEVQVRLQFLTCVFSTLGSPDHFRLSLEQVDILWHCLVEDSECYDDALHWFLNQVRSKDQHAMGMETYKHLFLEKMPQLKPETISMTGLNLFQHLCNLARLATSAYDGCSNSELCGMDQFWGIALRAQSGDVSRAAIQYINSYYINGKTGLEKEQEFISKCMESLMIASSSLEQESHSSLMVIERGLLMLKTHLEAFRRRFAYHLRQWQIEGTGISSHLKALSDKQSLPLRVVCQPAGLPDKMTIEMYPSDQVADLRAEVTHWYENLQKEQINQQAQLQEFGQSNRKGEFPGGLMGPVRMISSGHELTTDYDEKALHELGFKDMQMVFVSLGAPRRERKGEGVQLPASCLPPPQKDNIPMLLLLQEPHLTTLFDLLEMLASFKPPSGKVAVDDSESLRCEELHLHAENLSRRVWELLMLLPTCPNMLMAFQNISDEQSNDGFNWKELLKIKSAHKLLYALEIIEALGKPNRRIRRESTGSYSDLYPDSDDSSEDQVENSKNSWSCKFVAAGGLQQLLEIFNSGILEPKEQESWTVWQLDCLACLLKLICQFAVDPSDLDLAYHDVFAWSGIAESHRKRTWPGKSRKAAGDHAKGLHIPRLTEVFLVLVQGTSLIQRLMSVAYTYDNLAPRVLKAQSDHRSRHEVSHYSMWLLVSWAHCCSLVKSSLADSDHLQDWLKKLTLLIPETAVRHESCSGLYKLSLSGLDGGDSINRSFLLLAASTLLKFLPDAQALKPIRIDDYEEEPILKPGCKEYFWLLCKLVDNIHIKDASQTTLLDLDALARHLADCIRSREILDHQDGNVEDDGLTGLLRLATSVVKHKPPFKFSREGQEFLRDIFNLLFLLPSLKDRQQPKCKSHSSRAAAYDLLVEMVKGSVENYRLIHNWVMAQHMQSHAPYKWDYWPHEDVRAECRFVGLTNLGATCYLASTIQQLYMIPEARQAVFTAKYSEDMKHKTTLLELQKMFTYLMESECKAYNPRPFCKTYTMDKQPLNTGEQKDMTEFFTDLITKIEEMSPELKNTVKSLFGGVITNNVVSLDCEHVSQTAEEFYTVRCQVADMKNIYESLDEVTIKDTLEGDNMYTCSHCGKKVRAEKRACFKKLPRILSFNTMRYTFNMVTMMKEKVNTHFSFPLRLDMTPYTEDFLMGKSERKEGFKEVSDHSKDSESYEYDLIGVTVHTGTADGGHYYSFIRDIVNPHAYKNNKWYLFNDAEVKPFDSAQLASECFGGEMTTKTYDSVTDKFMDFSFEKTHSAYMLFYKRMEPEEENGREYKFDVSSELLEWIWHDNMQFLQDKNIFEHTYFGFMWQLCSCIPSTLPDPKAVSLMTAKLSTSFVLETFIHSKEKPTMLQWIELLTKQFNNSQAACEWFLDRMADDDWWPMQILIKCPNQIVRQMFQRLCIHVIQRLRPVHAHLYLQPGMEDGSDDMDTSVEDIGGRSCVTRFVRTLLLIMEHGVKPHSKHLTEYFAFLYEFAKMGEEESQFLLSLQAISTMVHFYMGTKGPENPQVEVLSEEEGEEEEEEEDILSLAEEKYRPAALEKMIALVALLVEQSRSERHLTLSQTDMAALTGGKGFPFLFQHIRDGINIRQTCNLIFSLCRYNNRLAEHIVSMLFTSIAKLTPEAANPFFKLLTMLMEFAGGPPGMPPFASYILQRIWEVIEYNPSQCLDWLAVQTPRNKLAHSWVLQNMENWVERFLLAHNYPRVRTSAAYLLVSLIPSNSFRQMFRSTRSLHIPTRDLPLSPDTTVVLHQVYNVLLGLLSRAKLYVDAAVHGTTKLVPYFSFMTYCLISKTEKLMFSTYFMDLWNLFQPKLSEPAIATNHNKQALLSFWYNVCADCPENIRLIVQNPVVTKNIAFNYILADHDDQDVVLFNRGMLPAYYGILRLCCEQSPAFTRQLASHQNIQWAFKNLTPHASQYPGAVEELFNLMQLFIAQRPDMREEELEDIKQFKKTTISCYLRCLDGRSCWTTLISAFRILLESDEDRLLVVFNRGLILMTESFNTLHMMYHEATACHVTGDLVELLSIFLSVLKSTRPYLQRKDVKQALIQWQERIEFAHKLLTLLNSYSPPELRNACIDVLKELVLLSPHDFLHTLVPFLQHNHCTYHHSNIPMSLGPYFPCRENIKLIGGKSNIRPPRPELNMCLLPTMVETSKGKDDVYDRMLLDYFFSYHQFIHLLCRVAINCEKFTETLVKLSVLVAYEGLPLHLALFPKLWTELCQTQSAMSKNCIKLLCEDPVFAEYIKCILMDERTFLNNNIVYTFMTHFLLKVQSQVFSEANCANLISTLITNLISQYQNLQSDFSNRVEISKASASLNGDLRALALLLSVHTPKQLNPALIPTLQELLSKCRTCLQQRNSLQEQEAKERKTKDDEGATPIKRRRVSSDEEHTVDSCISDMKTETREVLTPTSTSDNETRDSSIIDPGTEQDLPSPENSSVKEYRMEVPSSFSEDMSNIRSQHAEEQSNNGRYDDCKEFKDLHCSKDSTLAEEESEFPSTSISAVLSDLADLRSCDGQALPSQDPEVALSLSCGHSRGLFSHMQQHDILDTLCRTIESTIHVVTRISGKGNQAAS

Cl.O=C(CCl)N1CCn2ncc(O)c2C1
inactive: USP34 -0.237 | USP36 -0.037 | USP38 -0.188 | USP39 0.194 | USP4 -0.298
